# Source: ChEMBL document CHEMBL3988442, “University of Dundee, Small-Polar-MMV Screening Library” (2021)
# In all, about 69,000 compounds went through this assay and about 950 (1.4%) showed an effect of 50% or more. The sample holds strong results, similar compounds and a random draw of the others, so the mix is not that of the screen.
# System: Mycobacterium tuberculosis
# Experiment: Cornell M. t heat shock assay; note: in the data most compounds retested in dose-response had high values
# Format: functional, organism-based
# Set-up: dose or concentration left out as unconfirmed
row,SMILES,Percent Effect
1,Cc1ccc(N2CCO[C@H]3CN(Cc4nccs4)C[C@H]32)nn1.O=C(O)C(F)(F)F.O=C(O)C(F)(F)F,-20.26%
2,O=C(O)CC(O)(CC(=O)O)C(=O)O.O[C@@]1(c2ccccn2)CC[C@H]2CN(Cc3ccccn3)C[C@H]21,3.038%
3,CN1C[C@@H]2CC[C@H](CC1=O)N2C(=O)c1cc2ccccc2[nH]c1=O,6.279%
4,CCn1cc(CNc2ccc(N(C)CCOC)cn2)cn1,57.45%
5,O=C(O)C(F)(F)F.O=C(c1ccc[nH]1)N1CCc2onc(COc3cccnc3)c2C1,7.093%
6,Cc1c(NC(=O)c2cccc(Br)c2)c(C(=O)N(C)C)nn1C,-8.879%
7,Cc1ccsc1CN(c1nc(CCN)nc2ccccc12)C1CC1,91.12%
8,Fc1cnc(N2CCCn3cnc(COc4cccnc4)c3C2)nc1.O=C(O)C(F)(F)F,9.371%
9,CCNC(=O)NC(=O)CNC(C)(C)c1ccc2c(c1)OCCO2,11.57%
10,COCCC(=O)N1CCOCC2(CCN(Cc3cccs3)C2)C1.O=C(O)C(F)(F)F (stereo not drawn),-16.95%
11,COCCN1CCc2ncnc(NC(C)C)c2CC1.O=C(O)C(F)(F)F,-1.499%
12,Cc1cc(C)c(CNC(=O)NCC2CCOC2)c(=O)[nH]1 (stereo not drawn),-20.09%
13,CCN(CC)CCn1c(=O)oc2ccccc21.Cl,76.75%
14,Cl.Cl.O=C(N[C@@H]1CN[C@H]2CCCO[C@H]21)c1cccnc1,-32.33%
15,CCCNC(=O)CCNc1cncc(-n2nc(C)cc2C)n1,-16.72%
16,Cc1ccccc1CS(=O)(=O)Cc1nc(C2CC2)no1,92.63%
17,CCc1cnc(N2CCC3(CC2)CN(c2cccnc2)C(=O)CO3)nc1.O=C(O)C(F)(F)F,-15.98%
18,COc1cc(N2CCC3(CCN(Cc4nccs4)CC3)C2)ncn1.O=C(O)C(F)(F)F,24.13%
19,Cn1ccnc1-c1nc(NC2CCCC2)ncc1-c1cccc(F)c1,85.28%
20,COCCn1ccc2cc(C(=O)N3CCN(S(C)(=O)=O)CC3)ccc21,72.24%
21,CCc1noc(CNc2c(F)cccc2-n2cccn2)n1,-3.038%
22,O=C(Nc1ccccc1)[C@H]1C[C@@H]2CN(S(=O)(=O)C3CC3)C[C@H]1O2,2.732%

row,SMILES,Percent Effect
1,O=C(O)C(F)(F)F.O=C([C@H]1C[C@H]2OCC[C@H]2N(CCc2ccccc2)C1)N1CCCO1,-5.073%
2,CC(C)c1ncc2c(n1)CN(Cc1nc(Cc3ccccc3)no1)CC2,21.5%
3,CC(C)n1cnnc1CN(C)Cc1cnc(-c2ccccn2)nc1,32.7%
4,COc1ccccc1C(NCc1ccc(SC)cc1)c1nccn1C (stereo not drawn),111.2%
5,Cl.O=C(C1CC1)N1CCOC2(CCNCC2)C1,27.3%
6,CN(C)CCN1CC[C@@H]2O[C@@H](COCC(=O)N3CCCC3)CC[C@@H]21.O=C(O)C(F)(F)F.O=C(O)C(F)(F)F,-33.31%
7,CS(=O)(=O)CCNCc1ccc(OCc2cscn2)cc1,-2.969%
8,CC(C)C[C@H](N)COc1cccc(F)c1Oc1ccc(Cl)cc1,105.7%
9,O=C(O)C(F)(F)F.O=C(c1ccc(F)cc1)N1C[C@@H]2COC[C@]2(COc2cccnc2)C1,37.91%
10,CCCN(CCn1c(=O)oc2ccccc21)CC1CC1,105%
11,CCc1nc(C2CCCN2Cc2nccn2Cc2ccccc2)no1 (stereo not drawn),20.06%
12,CN(C)C(=O)c1nn(C)c2c1CN(Cc1ccc(F)cc1)C2.O=C(O)C(F)(F)F,-35.3%
13,Fc1ccccc1-c1nc(CNCCn2cccn2)cs1,20.44%
14,CNC(C)Cc1ccccc1Sc1ccc(O)cc1.Cl (stereo not drawn),5.856%
15,CCc1cc(NCCCNS(C)(=O)=O)nc(-c2ccccn2)n1,56.84%
16,CC(C)c1cc(CN2CCC(CC(=O)O)CC2)no1,6.455%
17,CC(C)c1cc(C(=O)N2C[C@H]3CC[C@@H]2CN(Cc2cscn2)C3)no1,37.62%
18,CO[C@@H]1CCN(Cc2ccoc2)C[C@@H]1Cc1ccccc1.O=C(O)C(F)(F)F,28.11%
19,COCc1cncc2c1CCN(C(=O)c1cccc(C#N)c1)C2.O=C(O)C(F)(F)F,18.35%
20,O=C1CCNc2ccc(F)cc2CN1Cc1ccco1,32.83%
21,CN1CCc2nc(C3CCN(C(=O)CCC4CCCC4)CC3)ncc2C1,104.5%
22,CC(C)NC(=O)[C@@H]1C[C@@H]2CCN(Cc3ccoc3)C[C@H]2O1.O=C(O)C(F)(F)F,43.76%

row,SMILES,Percent Effect
1,Cc1ccc(CC(=O)N2CC[C@@H]3CN(CCN(C)C)CCO[C@@H]3C2)cc1.O=C(O)C(F)(F)F.O=C(O)C(F)(F)F,-3.479%
2,NC(=O)NC(=O)CN1CCN(c2nccs2)CC1,-3.548%
3,Cc1ccc(Cl)cc1N1CCC(CNC(=O)CC(F)(F)F)C1 (stereo not drawn),28.09%
4,Cc1cccc(CN2CCc3onc(Cn4cccc4)c3C2)n1.O=C(O)C(F)(F)F,14.85%
5,CC(C)CCNC(=O)c1csc(NC2CC2)n1,43.35%
6,CCOC1COC2(CCN(C(=O)c3cccc(C)n3)CC2)C1.O=C(O)C(F)(F)F (stereo not drawn),18.32%
7,Cc1ccc(CN[C@@H]2COC[C@H]2Cc2cc(C)no2)cc1.O=C(O)CC(O)(CC(=O)O)C(=O)O,0.5554%
8,CS(=O)(=O)NC[C@]12COC[C@H]1CN(Cc1ccc3c(c1)OCO3)C2.O=C(O)C(F)(F)F,3.977%
9,COc1ccnc(N2Cc3cnc(C(C)(C)C)nc3C2)n1,14.25%
10,COCCn1cnnc1CNc1cc(C)nc2c(C)c(C)nn12,44.3%
11,Cc1cc(CNc2cncc(C(=O)N(C)C)n2)c2[nH]c(C)c(C)c2c1,-11.36%
12,CC(Cn1cccn1)NCc1csc(-c2ccc(F)cc2)n1 (stereo not drawn),41.6%
13,Cc1ccc(C)c(S(=O)(=O)NCCNc2ccc(-n3cccc3)nn2)c1,35.9%
14,Cc1nc(CN2CCCC2c2noc(C3CC3)n2)nc2ccccc12 (stereo not drawn),27.9%
15,Cc1nc(CN2CCC23CCN(Cc2ccco2)CC3)cs1,77.77%
16,CN(C)C(=O)COC[C@@H]1CC[C@H]2[C@H](CCN2c2ccccn2)O1.O=C(O)C(F)(F)F,-1.761%
17,Cc1cccc(CN2CCCC2c2cccc(CCC(=O)O)n2)c1 (stereo not drawn),-20.44%
18,CC(C)Cc1cc(C(=O)NC(C)(C)c2nnc(N)s2)n(C)n1,18.34%
19,Cc1nc(CN(C)C2CCN(Cc3ccno3)C2)no1 (stereo not drawn),-9.493%
20,CN(C)[C@@H]1CCN(C(=O)c2cccc(C#N)c2)[C@H]1Cc1cnn(C)c1.O=C(O)C(F)(F)F,5.533%
21,Cc1csc(CN(C)C2CCN(c3sccc3C#N)C2=O)n1 (stereo not drawn),-26.99%
22,O=C(Nc1nccs1)C1CCCN1Cc1ccccn1 (stereo not drawn),103.1%

row,SMILES,Percent Effect
1,CCOCCCn1c(NC(=O)c2ccnc(C)n2)nc2ccccc21,94.99%
2,Cc1nc(CN2CCC3(CCCN(Cc4cccnc4)C3)C2=O)cs1.O=C(O)C(F)(F)F.O=C(O)C(F)(F)F.O=C(O)C(F)(F)F (stereo not drawn),-21.24%
3,COCCn1ccnc1C1CCCN(C(=O)CSCC2CC2)C1 (stereo not drawn),75.33%
4,CN(C)[C@@H]1CCN(C(=O)c2ccccn2)[C@H]1Cc1ccncc1,0.1149%
5,COc1cc(CN2CCn3c(CO)nnc3C2)ccc1OC(C)C.O=C(O)CC(O)(CC(=O)O)C(=O)O,-10.49%
6,Cc1nccc(CN2CC[C@H](Oc3cccc(F)c3)[C@@](C)(O)C2)n1,-10.08%
7,CCOCCCNc1ncc(-c2cccc(F)c2)c(-c2nccn2C)n1,8.299%
8,Cc1ccc(CN2CCC(O)(Cn3ccc4ncccc43)CC2)o1.Cl,-13.38%
9,O=C(NCCc1cccnc1)c1nc2c(s1)CCCN2C(=O)C1CC1.O=C(O)C(F)(F)F,31.31%
10,COc1ccccc1C(=O)N1CCNCC1C(N)=O.Cl (stereo not drawn),5.705%
11,CN(C)C(=O)N1CCO[C@@H]2CC(COCc3cccnc3)C[C@H]21.O=C(O)C(F)(F)F (stereo partly drawn),17.51%
12,CCOCC1CN(C(=O)c2cc(C)oc2C)Cc2c1cnn2C.O=C(O)C(F)(F)F (stereo not drawn),38.21%
13,Cc1ccc2nc(C3CCN(CC4CC4)CC3)nn2c1.O=C(O)C(F)(F)F,-35.41%
14,CC(=O)N1[C@H](CN(C)C)C[C@@H]2CN(C(=O)c3cncc(C)c3)CC[C@@H]21.O=C(O)C(F)(F)F.O=C(O)C(F)(F)F,-6.193%
15,Cn1cnc(S(=O)(=O)N2CC3(CCN(Cc4ccncc4)C3)C2)c1.O=C(O)C(F)(F)F.O=C(O)C(F)(F)F.O=C(O)C(F)(F)F,36.02%
16,Cc1ccc(CNC2CC3(CCN(CCO)CC3)c3ccccc32)s1.O=C(O)C(F)(F)F.O=C(O)C(F)(F)F (stereo not drawn),0.5733%
17,CCC1=N[C@@]2(CC[C@@H]3CN(Cc4cccc(Cl)c4)C[C@@H]32)C(=O)N1C.O=C(O)C(F)(F)F,32.88%
18,CCn1nc(C)c2nc(C)nc(NCCc3ccccc3)c21,83.2%
19,CCC1(O)CCCN(c2nc(-c3ccccn3)nc3c2c(C)nn3C)C1 (stereo not drawn),100.9%
20,O=C(c1ccc(-c2cccc3c2CCNC3)o1)N1CCCC1,54.8%
21,Cc1ccoc1C(=O)N1CCc2ccc(=O)n(CCN(C)C)c2CC1.O=C(O)C(F)(F)F,-10.47%
22,Cc1nc(CN2CCCC(N(C)c3ccc(C#N)cn3)C2)no1 (stereo not drawn),-30.96%
